The list is not random: actives were taken first. Their share in the collection is about 1.8%.
RGS4 inhibitor = blocks human RGS4-accelerated GTP hydrolysis | P49798 | Transcreener GDP fluorescence polarization, RGS4-accelerated GTP hydrolysis | Potency, µM (titrated, usually from 114 µM), actives largely listed as inhibitors | 390,000 compounds, 0.039% hits; also: nearly all actives have a fitted effect of over 75% in size
Target sequence (P49798 whole entry, looked up): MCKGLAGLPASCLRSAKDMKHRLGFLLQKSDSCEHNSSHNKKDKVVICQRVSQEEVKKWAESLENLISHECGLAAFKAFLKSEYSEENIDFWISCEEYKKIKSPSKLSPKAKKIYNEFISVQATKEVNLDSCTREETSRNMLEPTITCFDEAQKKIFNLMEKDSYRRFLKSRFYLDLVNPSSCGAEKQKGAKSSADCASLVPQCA
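MLSMR compounds (23 nl, pin-transferred) preincubated 10 min at room temperature with a 500nM (2x) first reagent, then RGS4 at 900nM (2x) plus Transcreener GDP mix added; fluorescence polarization (620/688 nm) read before and after 90 min at 30 °C.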
KAT2A inh = GCN5L2 (KAT2A) acetyltransferase inhibition; Potency, µM (series often up to 58.9 µM), actives largely listed as inhibitors; AID 504327; GCN5L2 HAT assay, ThioGlo1 CoA-SH fluorescence; Q92830; 390,000 compounds, 0.21% hits
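GCN5L2 (20nM final) in 50mM HEPES, 0.1mM EDTA pH 7.5, 0.01% Tween-20 was preincubated 15 min at room temperature with compound, then given ThioGlo1 (50uM), H3(1-25) peptide (75uM) and acetyl-CoA (70uM); CoA-thiol fluorescence (Ex340/Em540) was read at 0 and 20 min.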
GLP1R inv ag = GLP-1 receptor (human) inverse agonism. Potency, µM (top dose mostly 38.3 µM), hits mostly inhibitors. 410,000 compounds, 1.6% hits. HEK293 GLP-1R CRE-luciferase, luminescence, 24 h; GLP-1R form is constitutively active; also: nearly all actives have a fitted effect of over 55% in size
Target sequence (P43220 whole entry, looked up): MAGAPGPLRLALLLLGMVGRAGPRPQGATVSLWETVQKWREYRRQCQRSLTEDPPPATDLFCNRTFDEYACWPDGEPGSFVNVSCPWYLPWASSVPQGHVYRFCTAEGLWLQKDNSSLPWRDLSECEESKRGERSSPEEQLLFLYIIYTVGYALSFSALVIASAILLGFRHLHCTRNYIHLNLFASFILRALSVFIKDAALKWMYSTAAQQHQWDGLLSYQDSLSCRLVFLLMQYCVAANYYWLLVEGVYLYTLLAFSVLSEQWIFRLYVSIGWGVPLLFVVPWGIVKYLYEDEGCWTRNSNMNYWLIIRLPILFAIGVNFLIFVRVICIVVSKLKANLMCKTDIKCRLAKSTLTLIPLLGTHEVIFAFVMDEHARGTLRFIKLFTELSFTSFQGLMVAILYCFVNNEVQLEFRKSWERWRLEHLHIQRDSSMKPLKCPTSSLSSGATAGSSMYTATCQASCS
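Inverse agonists were sought by their lowering of basal cAMP reporter luciferase output in HEK293 cells stably carrying constitutively active human GLP-1R, after 24 h compound treatment.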
PTHR1 agonist = activates the human parathyroid hormone receptor PTHR1 | Potency, µM (series often up to 115 µM), usual class: activators | 410,000 compounds, 0.075% hits | Q03431 | HEK293 GP2 PTHR1 cells, GloSensor cAMP luminescence, 1 h; also: nearly all actives have a fitted effect of over 55% in size
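HEK-293-derived GP2 cells expressing PTHR1 and a GloSensor cAMP reporter, 3,000/well, plated overnight, given luciferin plus IBMX (each 0.5 mM as added) for 1 h at 37 °C, then compound for 1 h at 37 °C. Luminescence was read after 15 min at room temperature.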
GLP1R cytotox = cytotoxicity counter-screen for GLP-1 receptor inverse agonists. HEK293 cAMP-luciferase reporter cells, luminescence, 24 h. Potency, µM (top dose mostly 38.3 µM), actives largely listed as inhibitors. 410,000 compounds, 0.13% hits. AID 624418;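 also: loss of luciferase light is scored as toxicity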
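To flag toxic compounds, the library was rerun on cells for 24 hr at 37 deg C and 5% CO2. Viability-linked luminescence was captured 12 min after adding luciferase detection reagent.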
GLP1R ag = GLP-1 receptor (human) agonism. Potency, µM (doses to about 45.6 µM), hits mostly activators. P43220. 380,000 compounds, 0.007% hits. HEK293 GLP-1R CRE-luciferase, luminescence, 4-6 h; cells express a hypersensitive GLP-1R form
Large screens that a line does not name were inactive. Calls follow the shape of the dose curve; as a rule, active = well fitted curve in the direction sought with a large enough effect; inconclusive = small, poorly fitted or top-dose-only effect, or another doubt; inactive = no such curve, though single readings can be large; an effect the other way counts as inactive or inconclusive.

CC(C)(C)c1ccc(-c2nnc(SCCC#N)n2C2CCCC2)cc1	GLP1R inv ag 10µM
CCOC(=O)c1ccc(N=C2SC(C(=O)NC)CC(=O)N2Cc2ccc(F)cc2)cc1 (stereo not given)	none
Cc1nn(C)cc1/C=N/NC(=S)Nc1ccc(Cl)cc1Cl	none
O=C(Cn1cc(S(=O)(=O)Cc2ccc(F)cc2)c2ccccc21)NCc1ccccc1	none (no result: GLP1R ag)
Cc1[nH]c2ccccc2c1SCCNC(=O)c1ccc(Br)o1	GLP1R inv ag 11.2µM
CC(=NNC(=S)N1CC2CCC(CC2)C1)c1cnccn1	GLP1R inv ag inconclusive (no result: KAT2A inh)
Cc1ccc(C)n1-c1nn(S(=O)(=O)c2ccccc2)c2cccc(F)c12	GLP1R inv ag inconclusive
COc1ccc(Nc2ncc(C(=O)N3CCN(c4ccc(OC)cc4)CC3)c3ccccc23)cc1	GLP1R inv ag inconclusive
O=C(CN1CCN(c2ncc(C(F)(F)F)cc2Cl)CC1)N1CCN(c2ncc(C(F)(F)F)cc2Cl)CC1	GLP1R inv ag 4.5µM
Fc1ccc(Nc2nc(SCc3cccc(F)c3)nc3ccccc23)cc1	GLP1R inv ag inconclusive (no result: GLP1R ag)
O=C(/C=C/c1ccc(Cl)cc1)N1CCOCC1	none
O=C(Nc1ccc(OC(F)(F)F)cc1)Nc1cccc([N+](=O)[O-])c1	GLP1R inv ag 2.51µM, GLP1R cytotox 5.62µM
CN(C)CCCN(C(=O)c1ccco1)c1nc2ccc(Br)cc2s1	GLP1R inv ag 3.2µM, GLP1R cytotox inconclusive
CCCN(CCC)c1nc(-c2ccccn2)nc2ccccc12	GLP1R inv ag 3.5µM, GLP1R cytotox inconclusive
C=CCN1C(=O)[C@]2(c3ccccc31)C1CCCC=C1C(C#N)=C(N)C2(C#N)C#N (stereo not given in full)	none
CCOC(=O)c1cnn(-c2ccc(Cl)cc2)c1C1CCN(C(=O)OC(C)(C)C)CC1	GLP1R inv ag 10µM
CCCC(=O)NC(c1ccccc1Cl)c1c(O)ccc2ccccc12 (stereo not given)	GLP1R inv ag 7.08µM, GLP1R cytotox inconclusive
O=C(Nc1cccc(C(F)(F)F)c1)C1CCN(S(=O)(=O)c2cccs2)CC1	GLP1R inv ag inconclusive (no result: GLP1R ag)
O=C(CNC(=O)C1COc2ccccc2O1)N/N=C\c1ccc(Br)cc1 (stereo not given)	GLP1R inv ag 10µM
Cc1cc(Br)ccc1SCC(=O)NCC(c1ccco1)N1CCCCC1 (stereo not given)	GLP1R inv ag inconclusive, GLP1R cytotox inconclusive
c1ccc(CN2CCN(c3nc(-c4ccccc4)nc4ccccc34)CC2)cc1	GLP1R inv ag 3.55µM
Clc1nssc1=Nc1ccccc1	RGS4 inhibitor inconclusive, KAT2A inh 3.98µM, GLP1R ag inconclusive
C/C(=N\NC(=O)c1ccc(-c2ccccc2)cc1)C1C(=O)c2ccccc2C1=O	GLP1R inv ag inconclusive, GLP1R cytotox inconclusive
O=C(Nc1ccn(Cc2ccccc2F)n1)c1ccc(COc2cccc(Br)c2)cc1	GLP1R inv ag 3.16µM
Cc1cc(C)n(-c2nc3ccccc3c(=O)n2OCC#N)n1	GLP1R inv ag 3.2µM, GLP1R cytotox inconclusive
CCN(CC)C1=C(Cl)C(=O)C(Cl)C12OCCO2 (stereo not given)	none
C/C(=N\NC(=O)c1ccc(Br)cc1)C1C(=O)c2ccccc2C1=O	GLP1R inv ag inconclusive, GLP1R cytotox 10µM
COc1ccc(/C=C2/CCC(CN3CCOCC3)C2=O)cc1 (stereo not given)	RGS4 inhibitor inconclusive, GLP1R inv ag 5.62µM, GLP1R cytotox 5.01µM (no result: KAT2A inh)
CC(=Nc1ccccc1N)c1c(C)cc(=O)n(O)c1O	none (no result: RGS4 inhibitor, GLP1R inv ag, PTHR1 agonist, GLP1R cytotox, GLP1R ag)
COc1ccc(N2CCN(CC(O)COc3ccc(C(C)C)c(C)c3)CC2)cc1 (stereo not given)	GLP1R inv ag 13µM, GLP1R cytotox inconclusive (no result: GLP1R ag)
O=C(N/N=C/c1ccc(O)cc1)c1cc(C23CC4CC(CC(C4)C2)C3)[nH]n1	GLP1R inv ag 1.41µM
CN(CC(=O)Nc1cccc(F)c1)C(=O)c1ccc(C(=O)c2ccccc2)cc1	GLP1R inv ag inconclusive
CC(C)(C)NCC(O)(c1ccc(Cl)cc1)c1ccc(Cl)cc1	GLP1R inv ag 4.5µM, GLP1R cytotox inconclusive
Cc1ccc(C)c(S(=O)(=O)NCc2ccncc2)c1	KAT2A inh 3.16µM
CC[C@H](C)[C@@H]1NC(=O)[C@@H](CC(C)C)NC(=O)[C@H](C(C)C)NC(=O)[C@H]2CSSC[C@H](NC1=O)C(=O)N2	GLP1R inv ag 3.98µM, GLP1R cytotox inconclusive (no result: RGS4 inhibitor, KAT2A inh)
Cc1cc(O)c(C(C)C)cc1NC(=O)Nc1cc(Cl)ccc1Cl	GLP1R inv ag inconclusive (no result: KAT2A inh)
C/C(=N\NC(=S)NCCc1ccccc1)c1ccc(C#N)cc1	none
Clc1ccc(N=c2ssnc2Cl)cc1	RGS4 inhibitor inconclusive, KAT2A inh 14.1µM
CCN(CC)c1cc(C)c2cc(NC(=O)/C=C/c3cc(OC)c(OC)c(OC)c3)ccc2n1	RGS4 inhibitor inconclusive, GLP1R inv ag 11.2µM, GLP1R cytotox inconclusive (no result: GLP1R ag)
Cc1ccc(NC(=O)c2ccc(Cl)c(N3C(=O)C=CC3=O)c2)cc1	RGS4 inhibitor inconclusive, KAT2A inh 18µM, GLP1R inv ag inconclusive, GLP1R cytotox inconclusive
CCCCCCCOC(=O)C[N+](C)(C)CCOC1CC2CCC1(C)C2(C)C (stereo not given)	GLP1R inv ag inconclusive, GLP1R cytotox 11.2µM
N#Cc1ccc(N=c2ssnc2Cl)cc1	RGS4 inhibitor inconclusive, KAT2A inh 10µM, GLP1R inv ag inconclusive, GLP1R cytotox inconclusive

Source: PubChem BioAssay (National Center for Advancing Translational Sciences (NCATS))
